Assay results as given in a collection of fitness landscapes (doi:10.1126/science.1257360).
The full ranking holds about 140,000 sequences; the median of “enrichment ratio after two sorts for PhoP signalling” is about 0, and the highest 2% start at about 11. The list comes from a sample in which the highest values are over-represented; it also holds similar and randomly drawn sequences.

B1: PhoQ; a variant is named by its letters at X, in order, P23837 (parent)
chain: MKKLLRLFFPLSLRVRFLLATAAVVLVLSLAYGMVALIGYSVSFDKTTFRLLRGESNLFYTLAKWENNKLHVELPENIDKQSPTMTLIYDENGQLLWAQRDVPWLMKMIQPDWLKSNGFHEIEADVNDTSLLLSGDHSIQQQLQEVREDDDDAEMTHSVAVNVYPATSRMPKLTIVVVDTIPVELKSSYMVWSWFIYVLSANLLLVIPLLWVAAWWSLRPIEALAKEVRELEEHNRELLNPATTRELTSLVRNLNRLLKSERERYDKYRTTLTDLTHSLKTPLXXLQXXLRSLRSEKMSVSDAEPVMLEQISRISQQIGYYLHRASMRGGTLLSRELHPVAPLLDNLTSALNKVYQRKGVNISLDISPEISFVGEQNDFVEVMGNVLDNACKYCLEFVEISARQTDEHLYIVVEDDGPGIPLSKREVIFDRGQRVDTLRPGQGVGLAVAREITEQYEGKIVAGESMLGGARMEVIFGRQHSAPKDE

Variants of: B1
Assay: enrichment ratio after two sorts for PhoP signalling (ratio (wild type AVST 3.29)); higher = more functional
Details: with PhoP (E. coli)

Variant	enrichment ratio
GLLF	4.76
NFMP	≤ 0.25
LLRY	≤ 0.25
VNTC	≤ 0.25
IRDH	≤ 0.25
EIET	≤ 0.25
MPTT	≤ 0.25
KEKC	≤ 0.25
VMIT	≤ 0.25
IQVQ	≤ 0.25
TQMQ	24.2
PVSG	≤ 0.25
IQMQ	≤ 0.25
WQVQ	≤ 0.25
NVSG	≤ 0.25
KSQG	≤ 0.25
TQMI	6.9
TQSG	22.2
LAQG	≤ 0.25
TQVQ	13.8
TQQG	16.8
GHDF	≤ 0.25
PFFG	≤ 0.25
QSAN	≤ 0.25

Variant	enrichment ratio
HQRF	≤ 0.25
YLKI	≤ 0.25
YYVE	≤ 0.25
YDMW	≤ 0.25
QNMD	≤ 0.25
KQAG	≤ 0.25
SQMA	8.75
TQAG	28.2
TQQR	≤ 0.25
TQMV	7.29
WQAG	≤ 0.25
NQMA	≤ 0.25
TQMG	32.5
TQMA	12.7
EPSH	≤ 0.25
CFVH	≤ 0.25
RDRE	≤ 0.25
NQHC	≤ 0.25
RVAA	≤ 0.25
LDQA	≤ 0.25
TQQN	14.8
TQLN	13.2
FQFN	≤ 0.25
TQWN	10.1

Variant	enrichment ratio
TQEN	≤ 0.25
NQFN	≤ 0.25
NVTN	≤ 0.25
KQLN	≤ 0.25
DWTN	≤ 0.25
TQTN	15.4
EQLN	≤ 0.25
TQFN	14.2
VGED	≤ 0.25
FPIP	≤ 0.25
WVYL	≤ 0.25
IRTL	≤ 0.25
TQCN	24.9
NQCN	≤ 0.25
EQCN	≤ 0.25
YYPA	≤ 0.25
DFPF	≤ 0.25
TTGA	12.6
YTMA	≤ 0.25
NEMA	≤ 0.25
TTMA	13.4
TGMA	26.1
YTGA	≤ 0.25
GGMA	≤ 0.25

Variant	enrichment ratio
NHMA	16.2
RGMA	≤ 0.25
ITGA	≤ 0.25
THMA	6.15
WIMA	≤ 0.25
LFNF	≤ 0.25
DMIQ	≤ 0.25
LEWL	≤ 0.25
ADCH	9.13
GPHV	≤ 0.25
TGWN	≤ 0.25
PMPR	≤ 0.25
KQFD	≤ 0.25
WFVI	≤ 0.25
RFQA	≤ 0.25
VHFG	≤ 0.25
EVCW	≤ 0.25
AIMA	12.1
AHMA	≤ 0.25
ATMA	1.82
EPIW	≤ 0.25
NQNT	≤ 0.25
STVT	0.835
SSAT	8.03

Variant	enrichment ratio
SSLK	5.98
SSLT	12
SSLS	11.4
SSVT	14.6
SSNT	≤ 0.25
SSLA	7.43
KSVT	≤ 0.25
HWNL	≤ 0.25
QGSH	9.79
TMLT	1.84
HPCD	≤ 0.25
SSRS	≤ 0.25
HMWA	≤ 0.25
LPNW	0.366
QQHW	≤ 0.25
THTR	≤ 0.25
AHLH	≤ 0.25
AKLH	14.6
KKLH	≤ 0.25
AQLH	13.8
HKLH	≤ 0.25
TPLH	≤ 0.25
CQLH	27.9
TKLH	11.9

Variant	enrichment ratio
RQLH	≤ 0.25
WQLH	≤ 0.25
HQLH	≤ 0.25
MKLH	≤ 0.25
PTHK	≤ 0.25
EMCT	≤ 0.25
CHLM	≤ 0.25
QVLK	≤ 0.25
NHYM	≤ 0.25
SMGQ	11.7
KMAQ	≤ 0.25
SMCK	9.85
SMCY	11.6
SMGG	1.44
SLCY	2.99
SMCS	10.4
SMCI	14.3
KYAQ	≤ 0.25
SMAQ	15.5
SMHP	≤ 0.25
MMCY	≤ 0.25
GSEH	≤ 0.25
IYMF	≤ 0.25
IKKL	≤ 0.25

Variant	enrichment ratio
TQFP	≤ 0.25
KGRD	≤ 0.25
LVLT	≤ 0.25
VGSS	≤ 0.25
WDDM	≤ 0.25
GMHA	≤ 0.25
SMTM	14.9
SMPL	≤ 0.25
SMPM	≤ 0.25
SMSH	9.89
SMSQ	11.1
SMGL	5.54
SMSA	14.6
SMMD	≤ 0.25
SMCL	16.6
SMME	14.6
SMMY	2.28
SMWM	≤ 0.25
LSHR	≤ 0.25
KFYP	≤ 0.25
KYSQ	≤ 0.25
KEDF	≤ 0.25
HKIL	≤ 0.25
EQYF	≤ 0.25

Variant	enrichment ratio
DLKR	≤ 0.25
IPGP	≤ 0.25
FPRY	≤ 0.25
GVMQ	5.97
SMGS	1.09
SMPI	1.09
SMTA	11.8
SMWI	≤ 0.25
SMCA	15.3
SMCW	19.6
SMPA	≤ 0.25
SMPE	0.359
SNCW	10.3
SLCW	0.501
SMCE	11.7
SMIE	≤ 0.25
AKLD	≤ 0.25
VWSC	≤ 0.25
SVVD	≤ 0.25
RVNR	≤ 0.25
SMAE	25.2
KMAE	≤ 0.25
SMAV	5.92
SMSK	2.79

Variant	enrichment ratio
SMSI	12.9
SMSR	≤ 0.25
HLVA	≤ 0.25
AQPM	≤ 0.25
RVFT	≤ 0.25
NAGS	≤ 0.25
RQQG	≤ 0.25
FDMH	≤ 0.25
LTMH	2.1
TDMH	18.2
LTCH	≤ 0.25
FDCH	≤ 0.25
TDCH	11.9
EPTI	≤ 0.25
MAHQ	≤ 0.25
EKMC	≤ 0.25
YTGH	≤ 0.25
QGGH	≤ 0.25
SNGP	≤ 0.25
QIYH	≤ 0.25
QEGH	24.6
STGH	17.1
QRGH	≤ 0.25
QITH	≤ 0.25

Variant	enrichment ratio
QIGH	14
SNGH	23.3
SRGH	≤ 0.25
SNTH	7.23
YAAS	≤ 0.25
QNYF	≤ 0.25
GMNL	≤ 0.25
SKVD	≤ 0.25
LATP	≤ 0.25
DRAC	≤ 0.25
VPLT	≤ 0.25
GGVS	≤ 0.25
FTAL	0.293
QVGH	15.9
QVTH	≤ 0.25
QVGP	≤ 0.25
LEWI	2.42
LEMS	8.78
LRMM	≤ 0.25
LEEG	≤ 0.25
LEMV	12.9
LEMK	≤ 0.25
LEMM	11.3
LEWV	11.9

Variant	enrichment ratio
LEMG	11.8
LEGG	≤ 0.25
LEGM	≤ 0.25
LEIV	≤ 0.25
FPFR	≤ 0.25
FVFS	≤ 0.25
GEKH	≤ 0.25
QGKV	≤ 0.25
SSGP	≤ 0.25
EPLM	≤ 0.25
ALDK	≤ 0.25
EQNV	≤ 0.25
IQAH	≤ 0.25
TQLC	13.1
TQQT	6.08
TQNV	14.2
TQAH	13.3
WQLC	≤ 0.25
TQAT	12.7
IQNV	≤ 0.25
NQAH	≤ 0.25
NQLC	≤ 0.25
TQWT	0.56
MGKS	≤ 0.25

Variant	enrichment ratio
INSM	0.298
IPGV	≤ 0.25
PQPN	≤ 0.25
FQNC	≤ 0.25
NNRL	≤ 0.25
EKQI	≤ 0.25
RWFN	≤ 0.25
NWQL	≤ 0.25
VDAW	≤ 0.25
RNYN	≤ 0.25
FRWR	≤ 0.25
WYYY	≤ 0.25
TQAA	3.31
TQNS	12.8
TQRA	≤ 0.25
TQET	≤ 0.25
LAAD	≤ 0.25
TQNW	≤ 0.25
TQNT	15.4
TQLS	17.6
TQLQ	5.05
TQNY	6.18
TQAD	11.6
TQNI	≤ 0.25

Variant	enrichment ratio
PAWD	≤ 0.25
SEAL	7.85
GSHA	≤ 0.25
AKYV	≤ 0.25
FLDC	≤ 0.25
ANKM	≤ 0.25
TAGV	5.24
ICLI	5.89
FVAK	≤ 0.25
FELQ	8.46
IHIG	≤ 0.25
TQRH	≤ 0.25
TQNH	16.3
TQMT	14.6
TQLA	4.57
TQLK	4.42
TQKH	≤ 0.25
TQLT	18.8
EQMT	≤ 0.25
FQMT	≤ 0.25
